RORg inh: inhibitors of mouse ROR gamma transcriptional activity | hit rate 5.4% among 310,000 | Potency, µM (series often up to 53.6 µM), for inactives: at the top dose activity change, negative = inhibition, usual class: inhibitors | Drosophila S2 Gal4-RORgamma UAS-luciferase reporter, 20 h; note: potency is the fitted concentration of half-maximal effect; nearly all actives have a fitted effect of over 60% in size
Target sequence (P51450 whole entry, looked up, the tested form may be a part): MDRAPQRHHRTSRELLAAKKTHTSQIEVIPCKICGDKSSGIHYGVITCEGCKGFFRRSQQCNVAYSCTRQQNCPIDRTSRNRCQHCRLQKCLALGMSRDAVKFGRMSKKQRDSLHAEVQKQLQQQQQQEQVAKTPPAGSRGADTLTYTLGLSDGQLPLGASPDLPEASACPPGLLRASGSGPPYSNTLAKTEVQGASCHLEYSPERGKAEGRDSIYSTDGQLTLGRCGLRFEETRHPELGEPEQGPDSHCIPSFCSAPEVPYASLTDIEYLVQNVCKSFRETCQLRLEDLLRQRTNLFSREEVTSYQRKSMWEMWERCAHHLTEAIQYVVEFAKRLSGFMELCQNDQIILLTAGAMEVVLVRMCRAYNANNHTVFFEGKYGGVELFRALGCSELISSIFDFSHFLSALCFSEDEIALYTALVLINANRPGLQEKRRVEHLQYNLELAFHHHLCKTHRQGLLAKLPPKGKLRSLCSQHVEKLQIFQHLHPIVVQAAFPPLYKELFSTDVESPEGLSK
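Stably transfected Drosophila Schneider cells are the test system, with ROR gamma fused to Gal4 and luciferase under UAS control; luminescence is read after 20 hr of 700 uM copper sulfate induction at ambient temperature.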
Gal4-VP16 FLuc: Gal4-VP16 reporter inhibition counter-screen. Drosophila S2 Gal4-VP16 UAS-luciferase, luminescence, 20 h. Potency, µM (doses to about 53.6 µM), for the others: at the top dose activity, negative = inhibition, hits mostly inhibitors. hit rate 3.5% among 310,000;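 note: Gal4-VP16 expression switched on by copper sulfate through the metallothionein promoter; potency is the fitted concentration of half-maximal effect; nearly all actives have a fitted effect of over 50% in size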
ELG1 DNA repair: blocks ELG1-dependent DNA repair in HEK293T cells; Potency, µM (series often up to 46.1 µM), for the others: at the highest dose activity change, negative = inhibition, hits mostly inhibitors; AID 504467; HEK293T ELG1-luciferase reporter, luminescence, 16 h; DNA damage induced by 5-fluorouridine; hit rate 2.3% among 330,000; note: potency is the fitted concentration of half-maximal effect; nearly all actives have a fitted effect of over 55% in size
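Overnight (16 hr) co-exposure of 2,000 cells/well to 5-fluorouridine and compound at 37 °C preceded detection. Luciferase was quantified via ONE-Glo luminescence; loss of signal denotes inhibition.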
IL1B secr inh: inflammasome signaling inhibition, IL-1 beta readout | hit rate 4.7% among 360,000 | activity change, % at 57.5 µM | THP-1 LPS/ATP IL-1B secretion, AlphaLISA, 16 h; stronger effect = lower value; in the data active = activity change below about -50%; inconclusive = mostly about -30% to -49%
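Secreted IL-1B measured by AlphaLISA bead assay after 16 h compound exposure of THP-1 cells; compounds (final up to 57.5 uM) added 1 h before LPS (250 ng/mL) and ATP (1.25 mM) stimulation; lower signal means less secretion.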
DT40 TDP1 no CPT: qHTS for Inhibitors of human tyrosyl-DNA phosphodiesterase 1 (TDP1): qHTS in cells in absence of CPT; DT40 Tdp1-/- hTDP1 cells, no CPT, ATP luminescence, 48 h; hit rate 15% among 420,000; Potency, µM (titrated, usually from 46.2 µM), without a hit: top-dose activity change, negative = growth inhibition, hits mostly inhibitors; note: potency is the fitted concentration of half-maximal effect; nearly all actives have a fitted effect of over 55% in size
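Growth kinetics read by CellTiter-Glo luminescence after ≥48 hr at 37 °C. Cells: DT40 Tdp1-/- stably carrying human TDP1, 400 per well, compound exposure in the absence of CPT (DMSO vehicle).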
DT40 TDP1 CPT: DT40-hTDP1 cell growth loss with CPT. chicken DT40 Tdp1-/-;hTDP1 cells + 20 nM CPT, ATP luminescence, 48 h. hit rate 12% among 420,000. Potency, µM (doses to about 46.2 µM), without a hit: at the top dose activity change, negative = growth inhibition, usual class: inhibitors; note: potency is the fitted concentration of half-maximal effect; nearly all actives have a fitted effect of over 55% in size
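Chicken DT40 Tdp1-/- cells stably complemented with human TDP1 were seeded at 400 cells/well in medium containing 20 nM camptothecin, exposed to pin-transferred compounds, and grown at 37 °C for at least 48 hr. Viability was read as ATP luminescence.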
Active calls of the source: *; ? = inconclusive; . = no result given; [ ] = dose if it differs, or a comment. Shown are actives, neighbours in structure and some others; about 21% of the full set was active somewhere. Unless noted, calls come from the whole dose curve; as a rule, active = well fitted curve in the direction sought with a large enough effect; inconclusive = small, poorly fitted or top-dose-only effect, or another doubt; inactive = no such curve, though single readings can be large; an effect the other way counts as inactive or inconclusive. % is set by controls: 0 for no effect and ±100 for the full control effect.

SMILES | RORg inh | Gal4-VP16 FLuc | ELG1 DNA repair | IL1B secr inh | DT40 TDP1 no CPT | DT40 TDP1 CPT
CC1(C)CC[C@]2(CO)CC[C@]3(C)C(=CCC4[C@@]5(C)CC[C@H](O)[C@@](C)(CO)C5CC[C@]43C)[C@@H]2C1 (stereo partly drawn) | . | . | 1.9% | 10.3 | ? | ?
COC(=O)CC1(C(=O)OC)Oc2ccccc2C(=O)N1c1ccc(F)cc1F (stereo not drawn) | . | . | . | 20.3 | ? | -9.1%
CCc1nc2ccccc2c(=O)n1NC(=O)c1c(O)c2ccccc2n(CC)c1=O | ? | -8.1% | -11.4% | 60.5 | ? | ?
O=C1N[C@@H](Cc2c[nH]c3ccccc23)COC(=O)[C@@H](Cc2ccc(F)cc2)C/C=C\C[C@H]1CC(=O)N(CCO)Cc1ccccc1 | . | . | 18.3µM* | ? | 20.6µM* | ?
NS(=O)(=O)c1ccc(NC(=S)NC(=O)C2CCCCC2)cc1 | 0.1% | 5.9% | -9.4% | 2.5 | -4.1% | -7.3%
O=S(=O)(c1ccccc1)N1CCCCC1CCc1ccccc1 (stereo not drawn) | . | . | . | -28.8 | 13µM* | ?
O=C(CSC1=Nc2ccccc2N=C(c2ccc(F)cc2)C1)NCc1ccccc1Cl | . | . | . | . | ? | 23.1µM*
CC1CN(Cc2cccn2-c2cccnc2)Cc2cc(Cl)ccc2O1 (stereo not drawn) | . | . | . | . | 18.4µM* | -17.8%[9.04 µM]
CCCC(=O)NC(c1ccc(OC)cc1)c1c(O)ccc2ccccc12 (stereo not drawn) | 1.6% | 5.6% | ? | -58.2* | 23.1µM* | ?
Cc1sc(N/N=C/c2cc([N+](=O)[O-])ccc2O)nc1-c1ccccc1 | 0.282µM* | 0.708µM* | ? | 7.4 | 14.6µM* | 14.6µM*
CC1(C)OC2C(CO)OC(n3cnc4c(=O)[nH]c(N)nc43)C2O1 (stereo not drawn) | -24.6% | 3.6% | . | . | -5.4% | -3.4%
C/C(=C\c1cccs1)C(=O)c1c(C)cc(C)[nH]c1=O | 4.8% | -1.4% | 16.0% | -3.0 | 24.0% | -0.4%
O=C(NCc1nc2ccccc2[nH]1)c1c(F)c(F)c(F)c(F)c1F | -8.9% | -18.0% | -1.2% | -78.3* | 17.7% | -1.7%
Cc1c(N)nc(C(CC(N)=O)NCC(N)C(N)=O)nc1C(=O)NC(C(=O)NC(C)C(O)C(C)C(=O)NC(C(=O)NCCc1nc(-c2nc(C(=O)NCCCN[C@@H](C)c3ccccc3)cs2)cs1)C(C)O)C(O[C@@H]1O[C@@H](CO)[C@@H](O)[C@H](O)[C@@H]1O[C@H]1O[C@H](CO)[C@@H](O)[C@H](OC(N)=O)[C@@H]1O)c1cnc[nH]1 (stereo partly drawn) | . | . | . | . | 1.68µM* | 1.19µM*
CC(Oc1ccc(Cl)cc1Cl)C(=O)Nc1ncccn1 (stereo not drawn) | 19.1% | -7.2% | ? | 1.5 | -12.9% | -7.4%
COc1ccc(NC(=O)OC(C)C)cc1 | -26.4% | -13.7% | ? | -23.9 | ? | ?
CCOC(=O)c1c(-c2ccc(OC)cc2)csc1NC(=O)CNCc1ccco1 | 5.01µM* | 5.62µM* | ? | -13.4 | ? | ?
COc1cccc(C2Nc3ccccc3-c3nnc(SCc4ccccc4)nc3O2)c1OC (stereo not drawn) | . | . | . | . | -45.5% | ?
COc1ccc(C(CC(=O)N2CCOCC2)c2c(OC)cc(OC)c3c(-c4ccccc4)cc(=O)oc23)cc1 (stereo not drawn) | 34.3% | -23.4% | 1.6% | -22.0 | ? | ?
COc1cc(C2=NOC(C(=O)NC3CCCCC3)C2)cc(OC)c1OC (stereo not drawn) | -4.4% | -8.8% | -2.9% | -11.5 | -17.4% | -3.1%
CCCCn1c(NC(=O)c2ccco2)c(S(=O)(=O)c2ccc(C)cc2)c2nc3ccccc3nc21 | ? | -3.4% | -4.6% | 0.0 | ? | ?
OCCC1CN(Cc2nc(-c3ccccc3)cs2)CCN1CCc1ccccc1 (stereo not drawn) | 3.9% | 4.4% | ? | -5.5 | 20.6µM* | ?
Cc1ccn(CCNC(=O)C2CCC(=O)N(CCc3ccc(Cl)cc3)C2)n1 (stereo not drawn) | 17.7% | 1.9% | 5.8% | 4.6 | -2.0% | 3.0%
CCOc1ccc2nc(N(Cc3cccnc3)C(=O)c3ccco3)sc2c1 | . | . | . | . | -13.4% | -7.7%
O=C(NCc1ccco1)c1ccc2c(c1)N(Cc1ccc(F)cc1)C(=O)c1ccccc1S2=O (stereo not drawn) | . | . | . | . | 16.4µM* | ?
SMILES | RORg inh | Gal4-VP16 FLuc | ELG1 DNA repair | IL1B secr inh | DT40 TDP1 no CPT | DT40 TDP1 CPT
Nc1nonc1C(=Nc1ccc(Br)cc1)NO | 10.4% | 3.5% | 14.8% | -20.9 | ? | 25.9µM*
C[C@@H]1/C=C\CC(=O)OC[C@H]2O[C@@H](C=C[C@@H]2O)[C@H](C)/C=C\CC(=O)OC1 | -14.0%[10 µM] | -6.9%[10 µM] | . | . | . | .
CN(C)c1ccc(N=Nc2ccnc3ccccc23)cc1 | . | . | . | . | 22.4µM* | ?
COc1ccc(-c2nc(CN3CCN(c4ncnc5ccccc45)CC3)c(C)o2)c(OC)c1 | -93.1% | ? | 7.3µM* | ? | 5.8µM* | 8.2µM*
CC(C)(C)c1ccc(CC(=O)N2CCC2(C)C(=O)N2CCCCC2)cc1 (stereo not drawn) | . | . | . | 27.5 | -31.8% | ?
CCCc1nc2cccnc2n1C1CCN(C(=O)Cn2nccc2C)CC1 | . | . | . | . | -19.2% | 5.3%[9.04 µM]
O=C(O)c1cc(N=Nc2ccc(-c3ccc(N=Nc4ccc(O)c(C(=O)O)c4)cc3)cc2)ccc1O | 7.0% | -6.8% | . | . | . | .
O=C(Nc1ccc(Cl)c(Cl)c1)Nc1ccccc1C(=O)O | ? | ? | ? | -0.6 | -15.1% | -10.5%
COc1ccc(-n2c(=S)[nH]c3ccccc3c2=S)cc1 | 0.501µM* | 0.708µM* | -3.0% | 13.8 | -6.0% | -22.5%
CC(Cc1cccs1)NC(=O)c1cccs1 (stereo not drawn) | 0.4% | 2.2% | ? | -15.8 | -10.3% | 31.1%
CCCCN1C(=O)C(O)(CC(=O)c2ccco2)c2cc(Br)ccc21 (stereo not drawn) | 9.3% | 25.9% | -1.3% | 81.3 | 4.11µM* | 2.59µM*
COc1ccc(C(=O)NC(=S)NNC(=O)c2cnccn2)cc1OC | -26.8% | 3.5% | -23.0% | 28.1 | ? | ?
COc1ccc(NC(=S)N/N=C2\CC(C)(C)Oc3ccc(OC)cc32)cc1 | 1.41µM* | 2µM* | -2.8% | -11.5 | 4.11µM* | 5.8µM*
CC(=O)Nc1ccc(NC(=O)CNS(=O)(=O)c2ccc(C)cc2)cc1 | 10µM* | ? | -7.2% | 9.5 | 1.9% | -12.1%
c1ccc2c(N3CCCCCC3)nc(-c3ccncc3)nc2c1 | -39.1% | -6.3% | 7.31µM* | ? | 23.1µM* | ?
Cc1ccc(NC(=S)NNC(=O)c2ccccc2O)c(C)c1 | 1.1% | 3.1% | ? | 10.9 | 13µM* | 23.1µM*
C[C@H](CO)N1C[C@H](C)[C@@H](CN(C)Cc2ccc(C(=O)O)cc2)Oc2c(NS(=O)(=O)c3ccc(F)cc3)cccc2C1=O | . | . | ? | -6.2 | -6.8% | 10.0%
COC(=O)C(CCSC)NC(=O)c1cc2c(n(-c3ccc(Cl)cc3)c1=O)CCCC2=O (stereo not drawn) | . | . | . | . | -14.0% | -17.3%
